From PMC7862700, “An all-to-all approach to the identification of sequence-specific readers for epigenetic DNA modifications on cytosine”

Columns and labels:
Assay in all cases: DAPPL (digital affinity profiling via proximity ligation, sequencing); 10 mM Tris-HCl pH 7.5, 50 mM NaCl, 1 mM DTT, 4% glycerol, room temperature, 30 min; GST-TFs on glutathione beads, 16-mer random dsDNA library, 0.1% formaldehyde crosslink after washing; high values mean tight binding
Conditions in all cases: protein: recombinant; tags: N-terminal GST; dsDNA, one strand shown
[1] = biological target: T1, ERF (Homo sapiens, UniProt P50548 1-548)
T1 sequence: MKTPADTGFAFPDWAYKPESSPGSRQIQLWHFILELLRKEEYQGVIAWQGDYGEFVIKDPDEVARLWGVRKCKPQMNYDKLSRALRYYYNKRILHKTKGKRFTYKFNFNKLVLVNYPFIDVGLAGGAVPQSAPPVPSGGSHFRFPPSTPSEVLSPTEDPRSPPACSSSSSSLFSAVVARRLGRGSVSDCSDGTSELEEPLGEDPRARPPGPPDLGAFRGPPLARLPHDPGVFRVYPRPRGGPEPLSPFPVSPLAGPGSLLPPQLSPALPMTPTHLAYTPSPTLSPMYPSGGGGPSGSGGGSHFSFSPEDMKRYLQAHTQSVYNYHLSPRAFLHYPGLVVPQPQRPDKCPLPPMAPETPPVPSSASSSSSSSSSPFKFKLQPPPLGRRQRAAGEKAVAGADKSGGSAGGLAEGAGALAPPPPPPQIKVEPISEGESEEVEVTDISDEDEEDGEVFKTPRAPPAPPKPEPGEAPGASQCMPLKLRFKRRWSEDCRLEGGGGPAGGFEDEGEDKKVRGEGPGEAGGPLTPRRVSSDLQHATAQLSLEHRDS
Summary of the method: (§1)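 Yeast served to express human transcription factors as GST fusions, which were then captured on glutathione beads and labelled with DNA barcodes. Pooled with a tag-only sample, they were incubated with 200 nmole of a 16-mer random double-stranded DNA library for 30 min at room temperature in Tris/NaCl/DTT/glycerol buffer, washed, crosslinked with 0.1% formaldehyde, ligated by proximity, amplified by PCR and sequenced. Dividing each hexamer's read frequency for a factor by its frequency for the tag-only sample gives the binding signal.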

[2] = biological target: T2, ETV3L (Homo sapiens, UniProt Q6ZN32 1-361)
T2 sequence: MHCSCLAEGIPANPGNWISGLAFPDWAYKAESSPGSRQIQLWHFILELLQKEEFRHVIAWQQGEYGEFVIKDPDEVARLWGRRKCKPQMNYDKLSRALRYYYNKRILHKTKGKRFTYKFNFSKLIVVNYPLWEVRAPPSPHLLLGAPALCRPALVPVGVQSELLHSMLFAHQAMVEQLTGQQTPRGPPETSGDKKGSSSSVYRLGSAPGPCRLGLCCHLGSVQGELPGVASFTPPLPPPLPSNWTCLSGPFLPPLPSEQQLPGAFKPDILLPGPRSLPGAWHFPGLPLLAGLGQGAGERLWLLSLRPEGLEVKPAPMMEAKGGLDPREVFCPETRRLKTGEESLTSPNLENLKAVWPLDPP
Summary of the method: as §1

[3] = biological target: T3, ETS2 (Homo sapiens, UniProt P15036 1-469)
T3 sequence: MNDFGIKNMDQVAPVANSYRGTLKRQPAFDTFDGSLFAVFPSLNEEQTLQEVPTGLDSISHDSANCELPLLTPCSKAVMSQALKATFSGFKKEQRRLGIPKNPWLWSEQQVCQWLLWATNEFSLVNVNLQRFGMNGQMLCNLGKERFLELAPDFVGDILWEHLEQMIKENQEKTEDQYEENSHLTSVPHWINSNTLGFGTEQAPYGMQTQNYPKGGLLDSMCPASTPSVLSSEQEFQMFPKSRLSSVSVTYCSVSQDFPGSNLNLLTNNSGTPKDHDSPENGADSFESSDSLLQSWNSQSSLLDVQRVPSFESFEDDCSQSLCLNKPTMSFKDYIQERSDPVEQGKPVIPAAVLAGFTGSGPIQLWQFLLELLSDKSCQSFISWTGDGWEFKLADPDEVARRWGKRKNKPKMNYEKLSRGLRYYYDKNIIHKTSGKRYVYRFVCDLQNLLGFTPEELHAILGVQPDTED
Summary of the method: as §1

[4] = biological target: T4, SPDEF (Homo sapiens, UniProt O95238 1-335)
T4 sequence: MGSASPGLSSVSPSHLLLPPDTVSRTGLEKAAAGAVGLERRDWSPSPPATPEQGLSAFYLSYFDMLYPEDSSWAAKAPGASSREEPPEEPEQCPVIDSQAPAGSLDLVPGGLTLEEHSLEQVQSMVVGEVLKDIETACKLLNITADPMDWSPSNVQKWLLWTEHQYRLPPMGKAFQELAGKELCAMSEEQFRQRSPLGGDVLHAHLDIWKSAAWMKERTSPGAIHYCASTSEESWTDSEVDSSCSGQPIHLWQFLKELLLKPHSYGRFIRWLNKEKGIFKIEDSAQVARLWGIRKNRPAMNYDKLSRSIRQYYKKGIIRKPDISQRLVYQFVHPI
Summary of the method: as §1

[5] = biological target: T5, ETV7 (Homo sapiens, UniProt Q9Y603 1-341)
T5 sequence: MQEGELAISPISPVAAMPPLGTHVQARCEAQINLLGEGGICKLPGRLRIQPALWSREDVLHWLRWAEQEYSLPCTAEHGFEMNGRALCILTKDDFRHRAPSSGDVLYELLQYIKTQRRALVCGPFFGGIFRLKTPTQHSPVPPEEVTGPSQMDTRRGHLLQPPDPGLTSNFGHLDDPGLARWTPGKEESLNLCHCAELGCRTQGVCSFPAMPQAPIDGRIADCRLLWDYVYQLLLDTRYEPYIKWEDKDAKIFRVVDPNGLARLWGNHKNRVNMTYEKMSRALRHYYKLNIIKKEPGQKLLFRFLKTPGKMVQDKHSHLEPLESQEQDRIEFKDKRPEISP
Summary of the method: as §1

[6] = biological target: T6, ELF5 (Homo sapiens, UniProt Q9UKW6-2 1-255)
T6 sequence: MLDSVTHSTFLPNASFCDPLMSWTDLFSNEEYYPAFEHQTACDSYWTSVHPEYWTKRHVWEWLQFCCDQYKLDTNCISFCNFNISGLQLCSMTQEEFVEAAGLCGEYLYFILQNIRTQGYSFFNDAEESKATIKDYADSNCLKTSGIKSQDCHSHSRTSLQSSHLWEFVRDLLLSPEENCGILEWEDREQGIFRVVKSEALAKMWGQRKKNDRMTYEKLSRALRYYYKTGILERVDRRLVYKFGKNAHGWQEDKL
Summary of the method: as §1

[7] = biological target: T7, ETV3 (Homo sapiens, UniProt P41162-2 1-143)
T7 sequence: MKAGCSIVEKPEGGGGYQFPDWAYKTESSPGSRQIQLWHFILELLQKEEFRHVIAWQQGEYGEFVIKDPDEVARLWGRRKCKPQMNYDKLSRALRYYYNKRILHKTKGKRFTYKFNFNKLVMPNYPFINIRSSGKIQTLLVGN
Summary of the method: as §1

[8] = biological target: ETV6 (Homo sapiens, UniProt P41212 1-452)
Summary of the method: as §1

ETV6, sequence (P41212 whole entry): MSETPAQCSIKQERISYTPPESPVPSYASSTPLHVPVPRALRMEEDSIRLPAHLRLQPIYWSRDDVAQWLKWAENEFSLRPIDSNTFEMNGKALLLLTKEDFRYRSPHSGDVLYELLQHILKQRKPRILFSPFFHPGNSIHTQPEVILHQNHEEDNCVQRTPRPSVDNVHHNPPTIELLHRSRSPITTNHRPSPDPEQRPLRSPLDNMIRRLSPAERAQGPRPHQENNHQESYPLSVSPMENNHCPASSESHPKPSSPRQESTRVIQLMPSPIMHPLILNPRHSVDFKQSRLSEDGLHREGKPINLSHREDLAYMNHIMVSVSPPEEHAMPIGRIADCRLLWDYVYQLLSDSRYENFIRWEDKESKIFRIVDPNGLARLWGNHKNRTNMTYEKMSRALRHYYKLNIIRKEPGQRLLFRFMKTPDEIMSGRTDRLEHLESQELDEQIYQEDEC

Q: Which results are given for CTTAGG?
A: binding signal [1]: 1.12 fold enrichment (6-mer frequency, TF over GST control); binding signal [2]: 1.01 fold enrichment (6-mer frequency, TF over GST control); binding signal [3]: 1.23 fold enrichment (6-mer frequency, TF over GST control); binding signal [4]: 1.06 fold enrichment (6-mer frequency, TF over GST control); binding signal [5]: 1.17 fold enrichment (6-mer frequency, TF over GST control); binding signal [6]: 1.11 fold enrichment (6-mer frequency, TF over GST control); binding signal [7]: 1.1 fold enrichment (6-mer frequency, TF over GST control); binding signal [8]: 1.15 fold enrichment (6-mer frequency, TF over GST control)

Q: For TATGAT, which binding signal [1] is on record?
A: 1.22 fold enrichment (6-mer frequency, TF over GST control)

Q: What about the binding signal [2] of the same sequence?
A: 1.18 fold enrichment (6-mer frequency, TF over GST control)

Q: And the binding signal [3]?
A: 1.17 fold enrichment (6-mer frequency, TF over GST control)

Q: And the binding signal [4]?
A: 1.23 fold enrichment (6-mer frequency, TF over GST control)

Q: And the binding signal [5]?
A: 1.25 fold enrichment (6-mer frequency, TF over GST control)

Q: And the binding signal [6]?
A: 1.26 fold enrichment (6-mer frequency, TF over GST control)

Q: What about the binding signal [7] of the same sequence?
A: 1.26 fold enrichment (6-mer frequency, TF over GST control)

Q: What about the binding signal [8] of the same sequence?
A: 1.17 fold enrichment (6-mer frequency, TF over GST control)

Q: CTTTGA was tested. Which binding signal [1] did it give?
A: 1.18 fold enrichment (6-mer frequency, TF over GST control)

Q: What about the binding signal [2] of the same sequence?
A: 1.11 fold enrichment (6-mer frequency, TF over GST control)

Q: And the binding signal [3]?
A: 1.15 fold enrichment (6-mer frequency, TF over GST control)

Q: What about the binding signal [4] of the same sequence?
A: 1.1 fold enrichment (6-mer frequency, TF over GST control)

Q: What about the binding signal [5] of the same sequence?
A: 1.34 fold enrichment (6-mer frequency, TF over GST control)

Q: What about the binding signal [6] of the same sequence?
A: 1.16 fold enrichment (6-mer frequency, TF over GST control)

Q: And the binding signal [7]?
A: 1.35 fold enrichment (6-mer frequency, TF over GST control)

Q: What about the binding signal [8] of the same sequence?
A: 1.25 fold enrichment (6-mer frequency, TF over GST control)

Q: TGACCC was tested. Which binding signal [1] did it give?
A: 1.4 fold enrichment (6-mer frequency, TF over GST control)

Q: And the binding signal [2]?
A: 1.3 fold enrichment (6-mer frequency, TF over GST control)

Q: And the binding signal [3]?
A: 1.38 fold enrichment (6-mer frequency, TF over GST control)

Q: What about the binding signal [4] of the same sequence?
A: 1.49 fold enrichment (6-mer frequency, TF over GST control)

Q: And the binding signal [5]?
A: 1.4 fold enrichment (6-mer frequency, TF over GST control)

Q: What about the binding signal [6] of the same sequence?
A: 1.4 fold enrichment (6-mer frequency, TF over GST control)

Q: And the binding signal [7]?
A: 1.39 fold enrichment (6-mer frequency, TF over GST control)

Q: And the binding signal [8]?
A: 1.28 fold enrichment (6-mer frequency, TF over GST control)

Q: Which binding signal [1] does the source give for ATCTGC here?
A: 1.31 fold enrichment (6-mer frequency, TF over GST control)

Q: And the binding signal [2]?
A: 1.4 fold enrichment (6-mer frequency, TF over GST control)

Q: What about the binding signal [3] of the same sequence?
A: 1.37 fold enrichment (6-mer frequency, TF over GST control)

Q: And the binding signal [4]?
A: 1.36 fold enrichment (6-mer frequency, TF over GST control)

Q: And the binding signal [5]?
A: 1.38 fold enrichment (6-mer frequency, TF over GST control)

Q: And the binding signal [6]?
A: 1.31 fold enrichment (6-mer frequency, TF over GST control)

Q: And the binding signal [7]?
A: 1.36 fold enrichment (6-mer frequency, TF over GST control)

Q: And the binding signal [8]?
A: 1.29 fold enrichment (6-mer frequency, TF over GST control)

Q: Which binding signal [1] does the source give for CTACTA here?
A: 1.35 fold enrichment (6-mer frequency, TF over GST control)

Q: What about the binding signal [2] of the same sequence?
A: 1.29 fold enrichment (6-mer frequency, TF over GST control)

Q: What about the binding signal [3] of the same sequence?
A: 1.26 fold enrichment (6-mer frequency, TF over GST control)

Q: And the binding signal [4]?
A: 1.28 fold enrichment (6-mer frequency, TF over GST control)

Q: What about the binding signal [5] of the same sequence?
A: 1.44 fold enrichment (6-mer frequency, TF over GST control)

Q: What about the binding signal [6] of the same sequence?
A: 1.24 fold enrichment (6-mer frequency, TF over GST control)

Q: And the binding signal [7]?
A: 1.23 fold enrichment (6-mer frequency, TF over GST control)

Q: And the binding signal [8]?
A: 1.46 fold enrichment (6-mer frequency, TF over GST control)

Q: For TTAACA, which binding signal [1] is on record?
A: 1.19 fold enrichment (6-mer frequency, TF over GST control)

Q: What about the binding signal [2] of the same sequence?
A: 1.2 fold enrichment (6-mer frequency, TF over GST control)

Q: And the binding signal [3]?
A: 1.19 fold enrichment (6-mer frequency, TF over GST control)

Q: And the binding signal [4]?
A: 1.21 fold enrichment (6-mer frequency, TF over GST control)

Q: And the binding signal [5]?
A: 1.18 fold enrichment (6-mer frequency, TF over GST control)

Q: What about the binding signal [6] of the same sequence?
A: 1.14 fold enrichment (6-mer frequency, TF over GST control)

Q: And the binding signal [7]?
A: 1.19 fold enrichment (6-mer frequency, TF over GST control)

Q: What about the binding signal [8] of the same sequence?
A: 1.11 fold enrichment (6-mer frequency, TF over GST control)

Q: How did the binding signal [1] turn out when GTCTCC was run?
A: 1.45 fold enrichment (6-mer frequency, TF over GST control)

Q: And the binding signal [2]?
A: 1.67 fold enrichment (6-mer frequency, TF over GST control)

Q: What about the binding signal [3] of the same sequence?
A: 1.52 fold enrichment (6-mer frequency, TF over GST control)

Q: What about the binding signal [4] of the same sequence?
A: 1.47 fold enrichment (6-mer frequency, TF over GST control)

Q: And the binding signal [5]?
A: 1.32 fold enrichment (6-mer frequency, TF over GST control)

Q: And the binding signal [6]?
A: 1.4 fold enrichment (6-mer frequency, TF over GST control)

Q: What about the binding signal [7] of the same sequence?
A: 1.52 fold enrichment (6-mer frequency, TF over GST control)

Q: What about the binding signal [8] of the same sequence?
A: 1.51 fold enrichment (6-mer frequency, TF over GST control)

Q: Which binding signal [1] does the source give for GTTCTA here?
A: 1.27 fold enrichment (6-mer frequency, TF over GST control)

Q: And the binding signal [2]?
A: 1.2 fold enrichment (6-mer frequency, TF over GST control)

Q: And the binding signal [3]?
A: 1.25 fold enrichment (6-mer frequency, TF over GST control)

Q: And the binding signal [4]?
A: 1.19 fold enrichment (6-mer frequency, TF over GST control)

Q: And the binding signal [5]?
A: 1.2 fold enrichment (6-mer frequency, TF over GST control)

Q: What about the binding signal [6] of the same sequence?
A: 1.23 fold enrichment (6-mer frequency, TF over GST control)

Q: What about the binding signal [7] of the same sequence?
A: 1.19 fold enrichment (6-mer frequency, TF over GST control)

Q: And the binding signal [8]?
A: 1.24 fold enrichment (6-mer frequency, TF over GST control)
